Experimental data as given in PubChem BioAssay (NCI).
Values joined by “and” are separate entries in the source; they are usually repeats but may differ in a detail not shown here. Identical values can stand only once. About 83,000 compounds went through this panel and 20% of them were active in at least one assay; those are over-represented in the sample as a whole.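 The test compound was applied at a single concentration to cells in 96-well plates for 48 hours, and percent growth was recorded.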 Unmarked numbers belong to inactive results. Active and inactive are the calls of the source. The calls were made as follows: active = growth percent below 10; inactive = the rest.

system: MALME-3M melanoma; assay: NCI-60 one-dose screen, 48 h (100 = growth as untreated, 0 = no growth, -100 = all killed); settings: 10 µM

| SMILES | growth |
| --- | --- |
| COc1ccc(C(C#N)=C2C=CC(=NO)C=C2)cc1 | 103% |
| CC1CCC2(C(=O)O)CCC3(C)C(=CCC4C5(C)CC(O)C(O)C(C)(CO)C5C(O)CC43C)C2C1C (configuration not stated) | 103% |
| COc1ccc2c(c1)[nH]c1c(/C=C/c3ccccc3)nccc12 | 69.2% |
| O=C(O)c1ccccc1.[Ag] | 119% |
| Cc1cc(O)c2c(c1O)C(=O)C13C(=C2O)C(=O)C2C(O)C1C1C(O)C3C(=O)C3=C(O)c4c(O)cc(C)c(O)c4C(=O)C321 (configuration not stated) | -2.77% (active) |
| S=C1SCN(CCc2ccccc2)CN1CCc1ccccc1 | 87.3% |
| Cc1cc(C)c(N2C(=O)CC(Sc3ccccc3N)C2=O)c(C)c1 (configuration not stated) | 77.5% |
| COc1ccc2oc(-c3ccc(Cl)cc3)c(N3CCN(C)CC3)c2c1 | 121% |
| NCc1c(O)ccc2ccccc12 | 96.6% |
| O=C(NC(=S)Nc1ccccn1)c1ccccc1 | 82.6% |
| CN(CC(=O)O)c1ccc(/C=C/c2ccnc3ccccc23)cc1 | 99.2% |
| Cc1c(-c2ccccc2)[nH]c2ccccc12 | 106% |
| S=P(N1CC1)(N1CC1)N1CC1 | 98.1% and 97.8% |
| ClCCn1c(CCl)nc2ccc(Cl)cc21 | -64.3% (active) |
| CN(C)c1ccc(/C=C/c2ccnc3ccccc23)cc1N | 68% |
| COc1ccc(N)c2c1C(=O)c1ccccc1C2=O | 88.2% |
| CC[C@@]1(OC(=O)CN(C)C)C(=O)OCc2c1cc1n(c2=O)Cc2cc3c(N)cccc3nc2-1 | -23.9% (active) |
